Laboratory results taken from PubChem BioAssay (NCATS).
Inconclusive results are not listed. Active and inactive are the calls of the source. Unless noted, calls follow the shape of the dose curve; as a rule, active = well fitted curve in the direction sought with a large enough effect; inconclusive = small, poorly fitted or top-dose-only effect, or another doubt; inactive = no such curve, though single readings can be large; an effect the other way counts as inactive or inconclusive.

Key:
[1] = qHTS assay to identify small molecule inhibitors of chordoma cells - UCH-2 (AID 1259356); also: potency is read from the fitted curve at half-maximal effect
[2] = P-glycoprotein substrates identified in KB-8-5-11 adenocarcinoma cell line, qHTS therapeutic library screen (AID 1346987); also: nearly all actives have a fitted effect of over 65% in size; also: potency is read from the fitted curve at half-maximal effect
How it was run: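 Steps: plate 500 KB-8-5-11 cells/well in DMEM + 10% FCS (colchicine removed); pin compounds in dose-response; incubate 72 h, 37 degree C, 5% CO2; add CellTiter-Glo, 5 min; read luminescence.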

[3] = molecular target: Atrial natriuretic peptide receptor 1 (Homo sapiens) (UniProt P16066); assay: Natriuretic polypeptide receptor (hNpr1) antagonism - Pilot screen (AID 1347049; calls by dose curve;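 also: agonist-evoked cGMP luminescence read 20 min after hNppA addition; series mostly up to about 58 µM; % is scaled to controls: 0 for no effect and ±100 for the full control effect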)
Atrial natriuretic peptide receptor 1 (Homo sapiens), sequence (P16066 whole entry, looked up): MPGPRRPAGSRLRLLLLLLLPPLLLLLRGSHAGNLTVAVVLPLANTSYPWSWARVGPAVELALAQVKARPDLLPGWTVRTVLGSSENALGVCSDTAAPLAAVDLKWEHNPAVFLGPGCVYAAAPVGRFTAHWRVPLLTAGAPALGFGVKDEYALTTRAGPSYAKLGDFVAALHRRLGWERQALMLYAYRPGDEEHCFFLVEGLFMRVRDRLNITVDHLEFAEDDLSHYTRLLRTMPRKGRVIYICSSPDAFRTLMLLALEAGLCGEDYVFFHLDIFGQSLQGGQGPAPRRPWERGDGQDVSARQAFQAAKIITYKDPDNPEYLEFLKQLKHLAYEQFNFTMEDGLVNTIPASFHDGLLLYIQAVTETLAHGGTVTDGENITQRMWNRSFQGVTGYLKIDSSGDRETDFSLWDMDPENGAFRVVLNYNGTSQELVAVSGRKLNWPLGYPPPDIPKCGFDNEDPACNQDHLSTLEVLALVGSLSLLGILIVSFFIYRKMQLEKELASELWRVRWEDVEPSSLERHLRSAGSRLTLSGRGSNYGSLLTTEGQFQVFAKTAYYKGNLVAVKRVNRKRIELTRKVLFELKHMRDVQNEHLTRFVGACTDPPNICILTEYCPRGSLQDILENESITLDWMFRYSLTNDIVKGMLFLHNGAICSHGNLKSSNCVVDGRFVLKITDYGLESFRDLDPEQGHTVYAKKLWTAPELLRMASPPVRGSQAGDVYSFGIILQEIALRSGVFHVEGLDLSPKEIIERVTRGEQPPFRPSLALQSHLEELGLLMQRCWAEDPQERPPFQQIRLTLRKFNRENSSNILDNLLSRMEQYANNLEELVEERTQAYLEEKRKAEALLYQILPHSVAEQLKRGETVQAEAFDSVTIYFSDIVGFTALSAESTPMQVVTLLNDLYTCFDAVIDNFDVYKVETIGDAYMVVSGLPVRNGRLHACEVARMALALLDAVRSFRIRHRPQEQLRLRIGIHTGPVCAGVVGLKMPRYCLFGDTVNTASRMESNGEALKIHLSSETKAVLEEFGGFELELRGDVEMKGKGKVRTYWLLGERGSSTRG
How it was run: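 HEK293 cells co-expressing hNpr1 and the GloSensor pGS-40F cGMP luciferase sensor were preloaded with 2% GloSensor reagent for 2 h. Compounds were added for 30 min at room temperature, then cells were stimulated with 0.1 nM hNppA for 20 min before luminescence readout.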

[4] = molecular target: Atrial natriuretic peptide receptor 2 (Homo sapiens) (UniProt P20594); assay: Natriuretic polypeptide receptor (hNpr2) antagonism - Pilot subtype selectivity assay (AID 1347050; calls by dose curve; also: potency is read from the fitted curve at half-maximal effect)
Atrial natriuretic peptide receptor 2 (Homo sapiens), sequence (P20594 whole entry, looked up): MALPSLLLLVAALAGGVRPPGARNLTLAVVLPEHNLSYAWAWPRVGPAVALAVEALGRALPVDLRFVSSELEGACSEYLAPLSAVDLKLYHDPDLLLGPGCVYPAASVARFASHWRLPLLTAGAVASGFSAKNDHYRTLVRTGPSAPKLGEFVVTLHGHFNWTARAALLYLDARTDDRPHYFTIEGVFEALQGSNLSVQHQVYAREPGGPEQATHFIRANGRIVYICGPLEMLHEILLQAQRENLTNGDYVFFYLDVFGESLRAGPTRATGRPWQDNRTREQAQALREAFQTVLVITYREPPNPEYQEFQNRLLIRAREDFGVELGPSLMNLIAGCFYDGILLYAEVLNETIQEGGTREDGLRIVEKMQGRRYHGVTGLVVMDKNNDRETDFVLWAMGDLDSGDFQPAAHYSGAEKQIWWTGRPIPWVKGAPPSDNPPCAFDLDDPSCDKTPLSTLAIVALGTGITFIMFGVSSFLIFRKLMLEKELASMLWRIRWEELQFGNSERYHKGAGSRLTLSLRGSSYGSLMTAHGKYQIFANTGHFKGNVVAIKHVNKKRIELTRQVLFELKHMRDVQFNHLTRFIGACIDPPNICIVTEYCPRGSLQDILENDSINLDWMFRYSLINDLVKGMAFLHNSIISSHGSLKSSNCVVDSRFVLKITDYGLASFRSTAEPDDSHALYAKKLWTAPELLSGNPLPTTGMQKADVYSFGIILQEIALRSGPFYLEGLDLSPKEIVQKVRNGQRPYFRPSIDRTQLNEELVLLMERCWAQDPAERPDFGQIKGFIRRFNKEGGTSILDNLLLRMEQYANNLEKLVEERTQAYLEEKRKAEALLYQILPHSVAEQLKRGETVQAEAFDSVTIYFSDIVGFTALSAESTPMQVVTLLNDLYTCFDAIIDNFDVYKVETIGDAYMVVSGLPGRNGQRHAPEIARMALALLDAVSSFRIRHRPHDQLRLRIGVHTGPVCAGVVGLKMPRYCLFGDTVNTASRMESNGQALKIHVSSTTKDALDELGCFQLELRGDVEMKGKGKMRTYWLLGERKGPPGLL
How it was run: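 cGMP-sensor HEK293/hNpr2 cells; 2% GloSensor reagent 2 h RT; compounds 30 min; baseline luminescence read; 1 nM hNppC agonist 20 min RT; final luminescence read by CCD camera. Antagonism = reduced post-agonist signal.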

[5] = molecular target: T1, Tyrosine-protein phosphatase non-receptor type substrate 1 (Homo sapiens) + Leukocyte surface antigen CD47 (Homo sapiens) (UniProt P78324+Q08722); assay: CD47-SIRPalpha protein protein interaction - LANCE assay qHTS validation (AID 1347057; active = well fitted curve in the direction sought with a large enough effect in the signal ratio, with a control signal flat, not every such curve was filed as active; the % refers to the signal ratio; also: series mostly up to about 38 µM; 0% is about no effect)
T1 sequence (P78324 whole entry, looked up): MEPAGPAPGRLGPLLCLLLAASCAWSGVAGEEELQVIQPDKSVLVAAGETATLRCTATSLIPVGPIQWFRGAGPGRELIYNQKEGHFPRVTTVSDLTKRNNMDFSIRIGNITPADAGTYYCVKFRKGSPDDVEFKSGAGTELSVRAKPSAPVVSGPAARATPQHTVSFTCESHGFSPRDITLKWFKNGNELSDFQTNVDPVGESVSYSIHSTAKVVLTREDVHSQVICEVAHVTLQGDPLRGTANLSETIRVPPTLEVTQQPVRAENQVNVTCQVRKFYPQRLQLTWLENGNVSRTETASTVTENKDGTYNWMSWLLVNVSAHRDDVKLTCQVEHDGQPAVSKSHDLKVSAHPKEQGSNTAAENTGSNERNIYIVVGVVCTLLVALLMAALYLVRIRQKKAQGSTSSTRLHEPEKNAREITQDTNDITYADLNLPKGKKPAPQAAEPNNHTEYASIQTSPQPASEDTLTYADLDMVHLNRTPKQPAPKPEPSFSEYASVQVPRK
T1 sequence (Q08722 whole entry, looked up): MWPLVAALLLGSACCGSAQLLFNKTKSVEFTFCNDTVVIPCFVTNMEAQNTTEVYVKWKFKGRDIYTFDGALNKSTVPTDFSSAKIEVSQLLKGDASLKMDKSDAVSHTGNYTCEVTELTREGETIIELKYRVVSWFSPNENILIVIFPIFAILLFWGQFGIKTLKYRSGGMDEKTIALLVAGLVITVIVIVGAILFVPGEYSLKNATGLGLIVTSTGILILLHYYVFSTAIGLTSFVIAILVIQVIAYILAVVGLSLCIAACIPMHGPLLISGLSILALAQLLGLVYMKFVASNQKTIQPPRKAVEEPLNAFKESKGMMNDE
How it was run: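 First, His-tagged CD47 and Eu-labelled anti-His antibody met the compound for 30 min; next, site-specifically biotinylated SIRPalpha was added for 30 min; finally streptavidin-APC was added before reading the TR-FRET ratio.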

[6] = molecular target: T1, Tyrosine-protein phosphatase non-receptor type substrate 1 (Homo sapiens) + Leukocyte surface antigen CD47 (Homo sapiens); assay: CD47-SIRPalpha protein protein interaction - HTRF assay qHTS validation (AID 1347058; active = well fitted curve in the direction sought with a large enough effect in the signal ratio, not every such curve was filed as active; the % refers to the signal ratio; also: series mostly up to about 38 µM; 0% is about no effect)
How it was run: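 TR-FRET read (Ch1/Ch2 ratio) of soluble extracellular CD47 and Avi-biotinylated SIRPalpha domains in PBS pH 7.4 with 0.05% IGEPAL; 7-point compound titration. Sequential 30 min room-temperature steps; non-biotinylated SIRPalpha as control inhibitor.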

[7] = molecular target: T1, Tyrosine-protein phosphatase non-receptor type substrate 1 (Homo sapiens) + Leukocyte surface antigen CD47 (Homo sapiens); assay: CD47-SIRPalpha protein protein interaction - Alpha assay qHTS validation (AID 1347059);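 also: bead proximity luminescence from CD47 binding SIRPalpha after compound preincubation with SIRPalpha; % is scaled to controls: 0 for no effect and ±100 for the full control effect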
How it was run: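 Soluble extracellular domains: Avi-tag biotinylated SIRPalpha (25 nM) preincubated 30 min RT with compound, then 6His-CD47 (12.5 nM) 30 min; Ni-NTA acceptor and streptavidin donor beads (10 ug/mL) 30 min, AlphaScreen read. PBS pH 7.4, 0.05% IGEPAL.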

[8] = molecular target: Parathyroid hormone/parathyroid hormone-related peptide receptor (Homo sapiens) (UniProt Q03431); assay: qHTS for PTHR1 Agonists: Optimization Screen against the NCGC LOPAC library (AID 1347079);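 also: GloSensor cAMP luminescence in HEK-293 GP2 cells expressing human PTHR1 with IBMX; 0% is about no effect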
Parathyroid hormone/parathyroid hormone-related peptide receptor (Homo sapiens), sequence (Q03431 whole entry, looked up): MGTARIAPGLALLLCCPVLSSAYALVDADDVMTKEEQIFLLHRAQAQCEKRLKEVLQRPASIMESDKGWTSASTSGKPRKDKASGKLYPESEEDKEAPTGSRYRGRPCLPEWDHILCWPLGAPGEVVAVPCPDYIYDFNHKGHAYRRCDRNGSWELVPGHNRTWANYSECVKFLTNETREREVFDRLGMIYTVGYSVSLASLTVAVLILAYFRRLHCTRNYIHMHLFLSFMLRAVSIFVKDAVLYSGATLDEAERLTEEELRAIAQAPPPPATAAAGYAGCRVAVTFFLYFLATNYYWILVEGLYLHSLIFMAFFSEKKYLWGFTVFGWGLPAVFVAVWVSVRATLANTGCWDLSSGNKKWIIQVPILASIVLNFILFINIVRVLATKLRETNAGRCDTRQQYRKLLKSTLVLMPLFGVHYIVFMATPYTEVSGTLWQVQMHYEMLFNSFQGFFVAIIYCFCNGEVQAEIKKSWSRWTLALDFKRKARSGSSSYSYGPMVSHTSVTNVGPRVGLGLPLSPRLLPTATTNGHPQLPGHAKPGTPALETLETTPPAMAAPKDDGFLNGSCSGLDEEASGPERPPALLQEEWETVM
How it was run: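 Agonist readout: GloSensor cAMP luminescence, read after 15 min at room temperature. HEK-293-derived GP2 line carries PTHR1; compounds tested as a titration for 1 hr at 37C in presence of IBMX. M-PTH (1-15) served as control.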

[9] = qHTS of pediatric cancer cell lines to identify multiple opportunities for drug repurposing: Primary screen for DAOY cells (AID 1347090);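 also: series mostly up to about 46 µM; plate controls were DMSO for no effect and bortezomib for full effect; nearly all actives have a fitted effect of over 55% in size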
How it was run: (§1)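 Eight- or eleven-point concentration series, 48 h treatment at 37 degrees C in growth media; readout CellTiter-Glo luminescence. Potency and efficacy were taken from the concentration-response curves.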

[10] = qHTS of pediatric cancer cell lines to identify multiple opportunities for drug repurposing: Primary screen for SJ-GBM2 cells (AID 1347091); also: potency is read from the fitted curve at half-maximal effect;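 as to activity change, negative = cytotoxic: plate controls were DMSO neutral control for no effect and bortezomib for full effect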
How it was run: as §1

[11] = Natriuretic polypeptide receptor (hNpr1) antagonism - Pilot counterscreen GloSensor control cell line (AID 1347045; calls by dose curve; also: series mostly up to about 38 µM; % is scaled to controls: 0 for no effect and ±100 for the full control effect)
How it was run: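 Luminescence was read before and 20 min after adding 50 uM SNP, which stimulates soluble guanylyl cyclase. The HEK293 cells expressing the GloSensor cGMP sensor had been preloaded with 2% reagent for 2 h and treated with compound.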

[12] = NS1 protein of Zika virus - qHTS assay to identify small molecule inhibitors in human HEK 293 cells (AID 1347053);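 also: series mostly up to about 46 µM; plate controls were infected untreated cells for no effect and uninfected cells for full effect; nearly all actives have a fitted effect of over 55% in size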
How it was run: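 HEK 293; 20 h pre-culture, 37 C/5% CO2; cpd 1 h pre-infection; ZIKV MR766, MOI = 0.5, 24 h, 37 C; TR-FRET NS1 readout (two anti-NS1 Abs); norm. to no-virus vs infected.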

[13] = qHTS of pediatric cancer cell lines to identify multiple opportunities for drug repurposing: Primary screen for TC32 cells (AID 1347089); also: % is scaled to controls: 0 for no effect and ±100 for the full control effect; nearly all actives have a fitted effect of over 60% in size
How it was run: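 qHTS, TC32, 48 h drug treatment, CellTiter-Glo luminescence as a proxy for metabolically active cells; primary top concentration 46 µM (MIPE 11-pt, NPC 8-pt); confirmatory 11-pt.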

[14] = qHTS of pediatric cancer cell lines to identify multiple opportunities for drug repurposing: Primary screen for BT-37 cells (AID 1347094);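 also: series mostly up to about 57 µM; plate controls were DMSO for no effect and bortezomib for full effect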
How it was run: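 Quantitative HTS format: each compound titrated (MIPE 11 points from 0.78 nM, NPC 8 points from 0.59 nM) onto cells plated 5 hours earlier. After 48 h at 37 degrees C, CellTiter-Glo luminescence was recorded.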

[15] = qHTS of pediatric cancer cell lines to identify multiple opportunities for drug repurposing: Primary screen for A673 cells (AID 1347092); also: % is scaled to controls: 0 for no effect and ±100 for the full control effect; nearly all actives have a fitted effect of over 45% in size
How it was run: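 Luminescence from CellTiter-Glo, taken after 15 min at room temperature, served as the proxy for metabolically active cells following 48 h treatment. Both potency and efficacy were taken from curves fitted to the titration data.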

[16] = qHTS of pediatric cancer cell lines to identify multiple opportunities for drug repurposing: Primary screen for SK-N-MC cells (AID 1347093);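 also: series mostly up to about 46 µM; plate controls were DMSO neutral control for no effect and bortezomib for full effect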
How it was run: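 Metabolically active cells were quantified by ATP-dependent luminescence (CellTiter-Glo, 15 min at room temperature) following 48 h treatment. Cells had been plated at 500-1,000 per well and settled for 5 h beforehand.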

OCCN1CCN(CC/C=C2/c3ccccc3Sc3ccc(C(F)(F)F)cc32)CC1
active: Potency [2] 18.4 µM | Potency [10] 21.1 µM
inactive: Potency [1] | Potency [3] | Potency [4] | outcome [5] | outcome [6] | Potency [7] | outcome [8] | Potency [9]

CCN(CC)CCCN(c1ccccc1)C1Cc2ccccc2C1
active: Potency [1] 23.1 µM | Potency [2] 10.3 µM
inactive: Potency [11] | Potency [3] | outcome [12] | outcome [5] | outcome [6] | Potency [7] | outcome [8] | Potency [13] | Potency [9] | Potency [14]

COc1ccc2c(c1OC)C(=O)O[C@@H]2[C@H]1c2c(cc3c(c2OC)OCO3)CCN1C
active: Potency [4] 16.5 µM
inactive: Potency [1] | Potency [11] | Potency [3] | outcome [12] | outcome [5] | outcome [6] | Potency [7] | outcome [8] | Potency [13] | Potency [9] | Potency [14]

O=C(CCNNC(=O)c1ccncc1)NCc1ccccc1
inactive: Potency [1] | Potency [2] | Potency [11] | Potency [3] | Potency [4] | outcome [12] | outcome [6] | Potency [7] | outcome [8] | Potency [9] | Potency [10] | Potency [15] | Potency [14]

C(=C\c1ccccc1)/CN1CCN(C(c2ccccc2)c2ccccc2)CC1
inactive: Potency [1] | Potency [2] | Potency [11] | Potency [3] | Potency [4] | outcome [12] | outcome [6] | Potency [7] | outcome [8] | Potency [14]

CC1=NS(=O)(=O)c2cc(Cl)ccc2N1
inactive: Potency [1] | Potency [11] | Potency [3] | Potency [4] | outcome [12] | outcome [5] | Potency [7] | outcome [8] | Potency [13] | Potency [9] | Potency [10] | Potency [15] | Potency [16] | Potency [14]

CCCCNC(=O)NS(=O)(=O)c1ccc(C)cc1
inactive: Potency [1] | Potency [11] | Potency [3] | Potency [4] | outcome [12] | outcome [6] | Potency [7] | outcome [8] | Potency [9] | Potency [10] | Potency [15] | Potency [14]

COCCOC(=O)C1=C(C)NC(C)=C(C(=O)OC(C)C)C1c1cccc([N+](=O)[O-])c1 (configuration not stated)
inactive: Potency [1] | Potency [11] | Potency [3] | Potency [4] | outcome [12] | outcome [5] | Potency [7] | outcome [8] | Potency [13]

O=C(CCCN1CCC(O)(c2cccc(C(F)(F)F)c2)CC1)c1ccc(F)cc1
inactive: Potency [1] | Potency [3] | Potency [4] | outcome [12] | outcome [5] | outcome [6] | Potency [7] | outcome [8] | Potency [13] | Potency [9] | Potency [14]

CSc1ccc(C(=O)c2[nH]c(=O)[nH]c2C)cc1
inactive: Potency [1] | Potency [11] | Potency [3] | Potency [4] | outcome [12] | outcome [5] | Potency [7] | Potency [13] | Potency [9] | Potency [10] | Potency [15] | Potency [16] | Potency [14]

CCN(CC)CCOCCOC(=O)C1(c2ccccc2)CCCC1
inactive: Potency [1] | Potency [11] | Potency [3] | Potency [4] | outcome [12] | outcome [5] | outcome [6] | Potency [7] | outcome [8] | Potency [9] | Potency [10] | Potency [15] | Potency [16]

CN1CCN(CC(=O)N2c3ccccc3C(=O)Nc3cccnc32)CC1
inactive: Potency [1] | Potency [11] | Potency [3] | Potency [4] | outcome [12] | outcome [5] | Potency [7] | outcome [8] | activity change, negative = cytotoxic [9] 1.05% [at 4.84 µM] | activity change, negative = cytotoxic [10] 3.45% [at 4.84 µM] | activity change, negative = cytotoxic [15] 5.45% [at 4.84 µM] | activity change, negative = cytotoxic [16] -2.23% [at 4.84 µM] | activity change, negative = cytotoxic [14] 11.8% [at 6.03 µM]

CN(C)CCCN1c2ccccc2Sc2ccc(C(F)(F)F)cc21
inactive: Potency [1] | Potency [3] | outcome [12] | outcome [8] | Potency [9]

CCCCNc1c(C(=O)OCC)c(C)nc2c1cnn2CC
inactive: Potency [1] | Potency [11] | Potency [3] | Potency [4] | outcome [12] | outcome [5] | outcome [6] | Potency [7] | outcome [8] | Potency [9] | Potency [10] | Potency [14]

Cc1cccc(C)c1NC(=O)C(C)N (configuration not stated)
inactive: Potency [1] | Potency [11] | Potency [3] | Potency [4] | outcome [12] | outcome [6] | Potency [7] | outcome [8] | Potency [13] | Potency [9] | Potency [10] | Potency [15] | Potency [16] | Potency [14]

C#CCN(C)CCCOc1ccc(Cl)cc1Cl
inactive: Potency [1] | Potency [11] | Potency [3] | Potency [4] | outcome [12] | outcome [6] | Potency [7] | outcome [8] | Potency [13] | Potency [9] | Potency [10] | Potency [15] | Potency [16] | Potency [14]

CCc1cccc(N(C)C(N)=Nc2cccc3ccccc23)c1
inactive: Potency [1] | Potency [11] | Potency [3] | Potency [4] | outcome [12] | outcome [5] | outcome [6] | Potency [7] | outcome [8] | Potency [9] | Potency [10]

C[C@]12CCC(=O)C=C1CC[C@@H]1[C@@H]2CC[C@@]2(C)[C@H]1CC[C@]2(O)C(=O)CO
inactive: Potency [1] | Potency [11] | Potency [3] | Potency [4] | outcome [12] | outcome [5] | outcome [6] | Potency [7] | outcome [8] | Potency [9] | Potency [10] | Potency [15] | Potency [16] | Potency [14]
